# Screening data from PubChem BioAssay.
# A selection: hits, their analogues and other compounds. The true share with any hit is near 7.5%.
# SMN2 splice enh: qHTS Assay for Enhancers of SMN2 Splice Variant Expression; Potency, µM (titrated, usually from 46.1 µM), for inactives: top-dose activity change, positive = activation, usual class: activators; HEK293 SMN2-luciferase splicing reporter, luminescence, 30-36 h; actives 2.8% (n = 210,000); note: % of control where 0% means no effect; nearly all actives have a fitted effect of over 55% in size
#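 qHTS luciferase splicing reporter: luminescence rises when SMN2 exon 7 is included in transfected HEK293 cells. Compound exposure lasted 30-36 h at 37C, with 4.5 mM final sodium butyrate as control, followed by a ONE-Glo read.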
# NPC1 promoter act: qHTS Assay for NPC1 Promoter Activators; Huh7 NPC1 promoter luciferase reporter, 24 h; Potency, µM (doses to about 9.22 µM), without a hit: at the highest dose activation, usual class: activators; actives 2.4% (n = 320,000); AID 485313, 2010; note: % of control where 0% means no effect; nearly all actives have a fitted effect of over 60% in size
#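 Readout is luciferase luminescence, reflecting NPC1 promoter activation in stably transfected Huh7 cells after 24 h compound exposure at 37 °C in reduced-serum medium with 10% FBS.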
# KinaseGlo FLuc: Counterscreen for Luciferase (Kinase-Glo TM) Inhibition. actives 0.28% (n = 200,000). Potency, µM (doses to about 38.3 µM), inactives show top-dose activity change, negative = inhibition, most hits filed as inhibitors. Kinase-Glo luciferase, ATP luminescence, 8 min. Luciferin 4-monooxygenase (Photuris pensylvanica), Q27757; note: % is set by controls: 0 for no effect and ±100 for the full control effect; nearly all actives have a fitted effect of over 60% in size
#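 Compounds were added to a substrate mix at pH 7.2 (50 mM imidazole, 10 uM ATP, within the enzyme's linear range), followed by Kinase-Glo detection reagent; luminescence was measured after 8 minutes at ambient temperature.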
# FLuc modulator: qHTS profiling assay for firefly luciferase inhibitor/activator using purifed enzyme and Km concentrations of substrates (counterscreen for miR-21 project). purified FLuc, Km substrates, luminescence inhibition. Potency, µM (doses to about 57.5 µM), without a hit: at the top dose activity change, negative = inhibition, most hits filed as inhibitors. actives 6.9% (n = 360,000). AID 588342, 2011. Luciferin 4-monooxygenase (Photinus pyralis), P08659;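 note: plate controls were vehicle for no effect and reference inhibitor for full effect; nearly all actives have a fitted effect of over 55% in size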
# Target sequence (P08659 whole entry, looked up): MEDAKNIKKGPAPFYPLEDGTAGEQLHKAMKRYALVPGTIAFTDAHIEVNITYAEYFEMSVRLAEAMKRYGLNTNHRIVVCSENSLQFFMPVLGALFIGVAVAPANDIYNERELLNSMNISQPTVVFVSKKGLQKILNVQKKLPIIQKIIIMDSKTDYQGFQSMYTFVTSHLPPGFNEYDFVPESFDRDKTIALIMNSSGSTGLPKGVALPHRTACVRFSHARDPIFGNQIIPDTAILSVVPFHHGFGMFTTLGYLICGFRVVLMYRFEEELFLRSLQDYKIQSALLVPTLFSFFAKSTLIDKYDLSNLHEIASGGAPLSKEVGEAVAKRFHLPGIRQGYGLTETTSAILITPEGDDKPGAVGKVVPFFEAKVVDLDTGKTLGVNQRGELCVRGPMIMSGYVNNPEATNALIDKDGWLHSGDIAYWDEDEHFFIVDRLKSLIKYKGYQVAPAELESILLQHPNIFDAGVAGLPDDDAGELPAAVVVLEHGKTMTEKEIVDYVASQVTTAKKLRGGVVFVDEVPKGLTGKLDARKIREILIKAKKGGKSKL
#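 Purified P. pyralis luciferase (10nM final) with 10uM D-luciferin and 10uM ATP (Km levels) in 50mM Tris acetate pH 7.5, 10mM Mg acetate, 0.01% Tween-20, 0.05% BSA; qHTS 6-point titration, ~60 µM downward; luminescence read.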
# Rab9 prom act: qHTS Assay for Rab9 Promoter Activators; actives 2.8% (n = 320,000); Potency, µM (top dose mostly 9.22 µM), for the others: at the top dose activation, negative = inhibition, hits mostly activators; Huh7 Rab9 promoter-luciferase reporter, luminescence, 24 h; note: % of control where 0% means no effect; nearly all actives have a fitted effect of over 60% in size
#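 Quantitative HTS format; Huh7 Rab9-luciferase reporter cells (1500/well) receive compound 2 h post-plating, incubate 24 h at 37 °C, then get luciferase reagent for 10 min before luminescence reading.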
# ELG1 genotox: qHTS screen for small molecules that induce genotoxicity in human embryonic kidney (HEK293T) cells expressing luciferase-tagged ELG1; HEK293T ELG1-luciferase reporter, luminescence, 16 h; Potency, µM (highest dose often 46 µM), for the others: top-dose activity change, positive = activation, most hits filed as activators; actives 1.3% (n = 330,000); note: % of control where 0% means no effect; nearly all actives have a fitted effect of over 60% in size
#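 ELG1-luciferase HEK293T cells, 2,000/well; compound pinned in; 16 hr, 37 °C, 5% CO2; ONE-Glo, 30 min RT; luminescence on CCD imager.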
# Active calls of the source: *; ? = inconclusive; · = no result shown; [ ] = another dose, or the depositor's remark. Calls come from the whole dose curve; as a rule, active = well fitted curve in the direction sought with a large enough effect; inconclusive = small, poorly fitted or top-dose-only effect, or another doubt; inactive = no such curve, though single readings can be large; an effect the other way counts as inactive or inconclusive. Potency is the fitted concentration of half-maximal effect.
SMILES,SMN2 splice enh,NPC1 promoter act,KinaseGlo FLuc,FLuc modulator,Rab9 prom act,ELG1 genotox
COC(=O)c1ccc(C(=O)NC(=S)Nc2nc3c(s2)CCCC3)cc1,?,4µM*,3%,15µM*,?,11%
CCCOc1ccc(/C=C/C(=O)N2CCOCC2)cc1,·,2.5µM*,·,15µM*,?,?
CC=O,-5%,·,·,·,·,·
Cc1nc2cc(NC(=O)NCc3ccco3)ccc2n1C,?,27%,-6%,?,?,15µM*
Nc1nc(-c2cccs2)c(CC(=O)O)s1,1%,-8%,-3%,5%,-1%,-1%
CCOC(=O)C1CCCN(C(=O)c2ccc(NC(=O)c3nsc4ccccc34)cc2)C1 (stereo unspecified),·,·,·,12µM*,·,·
CC(C)c1ccc(NC(=O)Cn2cc(S(=O)(=O)Cc3cccc(Cl)c3)c3ccccc32)cc1,·,·,·,0%,·,·
O=C(c1ccc(C#Cc2ccccc2)o1)N1CCN(c2ccccn2)CC1,-14%,2%,-5%,?,3%,1%
O=C(Nc1cccc(-c2cn3ccccc3n2)c1)c1cnccn1,?,25%,-5%,12µM*,29%,-2%
COc1ccc(OC)c(/C=N/NC(=O)c2cnccn2)c1,·,2%,·,0%,-6%,0%
COCC(C)N=C1NN=C(c2c[nH]c3ccccc23)CS1 (stereo unspecified),·,19%,-2%,21µM*,?,?
Cc1ccc(-c2cc(C(=O)N3CCCC3)c3ccccc3n2)s1,·,18%,·,5.4µM*,4%[1.84 µM],15%
COc1cc(NC(=O)c2cccs2)c(C(=O)OCC(=O)NC(=O)NC(C)(C)C)cc1OC,-14%,-2%,0%,-5%,-5%,-5%
COc1ccc2cc3cc(C(=O)NCc4ccc(C)cc4)oc3nc2c1,-18%,·,·,-3%,·,·
CCOc1ccc2[nH]c(=O)c(CN(Cc3cccnc3)C(=O)Nc3ccccc3OC)cc2c1,?,-1%,-5%,17µM*,-4%,1%
COc1ccc(-c2nc(C#N)c(NC(C)C)o2)cc1,5%,?,-3%,13µM*,?,27%
CCOC(=O)N1CCc2c(sc3c2c(=O)n(Cc2ccccc2)c(=O)n3Cc2c(F)cccc2Cl)C1,-16%,·,·,-1%,·,·
Cc1ccc(O)c(-c2cc(-c3ccccc3C)[nH]n2)c1,27%,-3%,3%,?,-1%,1%
COc1cc2[nH]c(-c3cccc(F)c3)cc(=O)c2cc1OC,5%,-6%,11%,?,-5%,1%
Nc1c(C(=O)Nc2nc3ccccc3s2)sc2nc(-c3cccs3)ccc12,?,?,-8%,2.4µM*,?,?
CC(C)c1ccc2oc(-c3cc(NC(=O)c4cccnc4)ccc3Cl)nc2c1,15%,·,·,11µM*,·,·
Cc1nn2cc(-c3ncc(C(F)(F)F)cc3Cl)cnc2c1Br,·,0.4µM*,?,1.5µM*,0.32µM*,?
COc1ccc(/C=C/C(=O)N2CCC(c3ccccc3)C2)cc1 (stereo unspecified),4%,6%,1%,19µM*,0%,2%
Cc1nc(NC(=O)C2CC2)sc1C(=O)Nc1ccccc1,·,1%,·,-15%,4%,3%
COc1ccc(/C=N\NC(=O)c2nn(C)cc2Cl)cc1CN1CCOCC1,-4%,1%,-5%,-10%,0%,2%
SMILES,SMN2 splice enh,NPC1 promoter act,KinaseGlo FLuc,FLuc modulator,Rab9 prom act,ELG1 genotox
O=C(c1ccc(S(=O)(=O)c2cccc(Cl)c2)c([N+](=O)[O-])c1)N1CCN(Cc2ccccc2)CC1,?,-2%,0%,1%,0%,-7%
CCCCc1c(C)nn(-c2nnc3c4ccccc4n(C)c3n2)c1C,-5%,22%,-3%,6.7µM*,6%,3%
Cc1ccc2nc(NC(=O)COC(=O)c3ccc(Br)o3)sc2c1,5%,?,-8%,27µM*,?,1%
Cc1nc2cc(N=NC3=C(O)CCCC3=O)ccc2s1,?,10%,-18%,13µM*,16%,?
Cc1ccc(NC(=O)Cn2c(=O)n(CCC(=O)NCc3ccccc3Cl)c(=O)c3ccccc32)c(C)c1,-3%,·,·,-5%,·,·
CCOC(=O)C(CC(=O)c1ccccc1)CC(=O)c1ccccc1,·,?,·,13µM*,23%,17%
Cc1ccc(-c2nnc(Nc3ccccc3)o2)cc1,0.4µM*,?,13µM*,0.15µM*,0.13µM*,0.15µM*
CC(Sc1nnc(Cc2cccs2)n1C)C(=O)Nc1ccc(C(N)=O)cc1 (stereo unspecified),·,-8%,·,-1%,1%,3%
Cc1cc(C)nc(NS(=O)(=O)c2ccc(NC(=O)CSc3nc(-c4ccccc4)c(C#N)c(=O)[nH]3)cc2)n1,-20%,-2%,2%,11µM*,2%,6%
O=C(Nc1ccccc1N1CCCCC1)c1ccc(-c2cccc(Cl)c2)o1,-40%,3%,-3%,-11%,-2%,4%
COc1cccc(-c2nc(SCc3ccc(C)cc3)n3[nH]c(=O)cc3n2)c1,·,·,·,-13%,·,·
Cc1cc(NC(=O)c2sc(Nc3ccc(F)cc3)nc2N)no1,24%,18%,0%,-14%,25%,5%
Cc1c(C(=O)Nc2nc(-c3ccccn3)cs2)oc2ccccc12,·,16%,·,9.5µM*,7%,-1%
Cn1c(C(=O)N2CCCC(C(=O)O)C2)cc2sccc21 (stereo unspecified),-12%,-1%,0%,3%,0%,1%
O=C(c1ccco1)n1c(=S)nc2ccccn21,?,2.8µM*,13µM*,3.8µM*,1.4µM*,5µM*
